Measurements published in the antibiotic and cytotoxicity screens of Wong et al. (2023).
About 3,300 (8.5%) of roughly 39,000 compounds were called active. Only a selection was taken, and actives are over-represented in it overall.

The molecules below were run on HepG2 (assay: cytotoxicity call (relative viability < 0.9)). Conditions: 10 µM.

SMILES | cytotoxicity call
c1cncc(N2CCNCC2)c1 | inactive
Cc1ccc(OC(=O)N(C)C[C@H]2OCc3ccccc3-c3c(n(C)c4ccccc34)C(=O)N([C@@H](C)CO)C[C@H]2C)cc1 | inactive
Oc1ccccc1-c1ccccc1O | inactive
CC(C)N(CCC(C(N)=O)(c1ccccc1)c1ccccn1)C(C)C.O=P(O)(O)O (stereo not given) | inactive
CC(C)[C@@]1(NC(=O)[C@@H]2C[C@@H]3c4cccc5[nH]cc(c45)C[C@H]3N(C)C2)O[C@@]2(O)[C@@H]3CCCN3C(=O)[C@H](Cc3ccccc3)N2C1=O | inactive
CC1=C[C@H]2O[C@@H]3[C@H](O)[C@@H](O[C@H]4O[C@H](CO)[C@@H](O)[C@H](O)[C@H]4O)[C@](C)([C@@]2(CO)CC1)[C@]31CO1 | active
O=C([C@H]1CCCO1)N1CCCN2CCC[C@H]2C1 | inactive
CC(=O)OC1CC2C(C)(C)C(=O)C=CC2(C)C2CCC3(C)C(=CC(=O)OC3c3ccoc3)C12C (stereo not given) | active
CNCC(=O)c1ccc(O)cc1 | inactive
Cn1cc(C(=O)Nc2nn[nH]n2)c2ccccc21 | inactive
CCOc1ccc(N2CCNCC2)nn1 | inactive
CN1CCc2cc3c(cc2[C@@H]1O)OCO3 | inactive
Cc1cc(C2=NO[C@](c3cc(Cl)cc(Cl)c3)(C(F)(F)F)C2)ccc1C(=O)NCC(=O)NCC(F)(F)F | inactive
CCC(c1cccc(O)c1)C(C)CN(C)C.Cl (stereo not given) | inactive
CC(C)C[C@H]1C(=O)N2CCC[C@H]2[C@]2(O)O[C@](NC(=O)[C@@H]3C=C4c5cccc6[nH]c(Br)c(c56)C[C@H]4N(C)C3)(C(C)C)C(=O)N12 | inactive
Cc1nc[nH]c1CCN | inactive
NCCc1ccc(S(=O)(=O)F)cc1 | inactive
CC(=O)[O][Hg][c]1ccccc1 | active
CCN(CC)C1CCCCC1 | inactive
CC(=O)OC1CC(OC(C)=O)C2(C)C(CC(OC(C)=O)C3(C)C2CCC2(C)C(c4ccoc4)C(=O)C4OC423)C1(C)C (stereo not given) | inactive
COc1cccc(C2(O)CCCCC2CN(C)C)c1.Cl (stereo not given) | inactive
C[C@@]1(C(=O)O)[C@H]2CC[C@@H](O2)[C@@]1(C)C(=O)O | active

SMILES | cytotoxicity call
N#[N+]CC(=O)CC[C@H](N)C(=O)O | inactive
CN[C@H]1C[C@@H](N)[C@H](O)[C@@H](O[C@@H]2O[C@H](CO)[C@H](O)[C@@H]3O[C@@]4(O[C@H]23)O[C@H]([C@@H](N)CO)[C@H](O)[C@H](O)[C@H]4O)[C@@H]1O | inactive
O=[N+]([O-])OC1COC2C(O[N+](=O)[O-])COC12 (stereo not given) | inactive
C[C@@H]1NC[C@@H]2CCCN2C1=O | inactive
CC[n+]1c(-c2ccccc2)c2cc(N)ccc2c2ccc(N)cc21.[Br-] | active
CC1=CC(=O)c2c(O)cccc2C1=O | active
[N-]=[N+]=Nc1ccccc1C[C@@]1(C(=O)NCc2ccccc2)N=C(c2ccc(OCCCO)cc2)O[C@@H]1c1ccccc1N=[N+]=[N-] | inactive
COC(=O)[C@H]1[C@H]2CO[C@@H]1CN2 | inactive
COc1cc(OC)c(OC)cc1C=O | active
O[C@H]1[C@H](O)[C@@H](O)CO[C@H]1NCCc1ccccc1 | inactive
C[C@@H]1C(=O)NC[C@@H]2CN(CC3CC3)C[C@@H]21 | inactive
Cn1cc(CN2C[C@H]3CNC[C@H]3C2)cn1 | inactive
COC(=O)C1CC(OC(C)=O)C(=O)C2C1(C)CCC1C(=O)OC(c3ccoc3)CC12C (stereo not given) | inactive
NC1Cc2ccccc2C1 | inactive
NCC(=O)Nc1ccc(Br)cc1C(=O)c1ccccc1 | inactive
OC[C@H]1O[C@@H](Oc2ccc(/C=C/c3cc(O)cc(O)c3)cc2O)[C@H](O)[C@@H](O)[C@@H]1O | inactive
C=C(C)c1cc2cc(C(C)=O)c(O)cc2o1 | active
CN(C)[C@@H]1C(=O)C(C(N)=O)=C(O)[C@@]2(O)C(O)=C3C(=O)c4c(O)cccc4[C@](C)(O)[C@H]3C[C@@H]12 | inactive
O=C1NCN(c2ccccc2)C12CCNCC2 | inactive
NCCc1ccc([N+](=O)[O-])cc1 | inactive
CN(CC[C@@H](N)CC(=O)N[C@H]1C=C[C@H](n2ccc(N)nc2=O)O[C@@H]1C(=O)O)C(=N)N | inactive
CCN1CCN(c2nc([N+](=O)[O-])nn2C)CC1 | inactive

SMILES | cytotoxicity call
N#C[C@H](O[C@@H]1O[C@H](CO)[C@@H](O)[C@H](O)[C@H]1O)c1ccc(O)cc1 | inactive
CCC1(c2ccccc2)C(=O)NC(=O)NC1=O | inactive
CC(=O)Nc1ccc(Cl)cc1C | inactive
CCC(CC)C(=O)N[C@@H]1[C@@H]2CNC[C@@H]21 | inactive
CN(C)C(=O)Oc1cccc([N+](C)(C)C)c1.COS(=O)(=O)[O-] | inactive
COC12CC(COC(=O)c3cncc(Br)c3)CN(C)C1Cc1cn(C)c3cccc2c13 (stereo not given) | active
C=CC1CN2CCC1CC2C(OC(=O)OCC)c1ccnc2ccc(OC)cc12 (stereo not given) | inactive
Oc1ccccc1-c1ccccc1 | inactive
CCCCCCCCCCCCCCCC[N+](C)(C)C.[Br-] | active
CC1(C)OCC2(CNC2)CO1 | inactive
O=C1NC(=O)C(C2(O)C(=O)c3ccccc3C2=O)C(=O)N1 | inactive
CC12C=CC(=O)C=C1CCC1C2CCC2(C)C(=O)CCC12 (stereo not given) | inactive
CNCc1cccnc1 | active
CC12C(=O)OC(=O)C1(C)C1CCC2O1 (stereo not given) | active
C[N+](C)(C)CC(=O)[O-].Cl | inactive
CC1CCC2(NC1)OC1CC3C4CC=C5CC(O)CCC5(C)C4CCC3(C)C1C2C (stereo not given) | inactive
CO/C1=C\C(C)=C\[C@@H](C)[C@@H](O)[C@@H](C)C/C(C)=C/C=C/[C@H](OC)[C@@H]([C@@H](C)[C@@H](O)[C@H](C)C(=O)/C=C/[C@H](C)[C@H](O)C(C)C)OC1=O | inactive
CS(=O)(=O)c1ccc(C(=O)C2C(=O)CCCC2=O)c([N+](=O)[O-])c1 | inactive
N/N=C(/N)NO | inactive
N[C@@H](C(=O)O)c1cc(=O)[nH]o1 | inactive
COc1cc2c(cc1O)CCNC2C (stereo not given) | inactive
